Bioassay records from PubChem BioAssay.
TDP1 cell CPT = qHTS for Inhibitors of human tyrosyl-DNA phosphodiesterase 1 (TDP1): qHTS in cells in presence of CPT; actives 12% (n = 420,000); AID 686979, 2013; chicken DT40 Tdp1-/-;hTDP1 cells + 20 nM CPT, ATP luminescence, 48 h; Potency, µM (top dose mostly 46.2 µM), without a hit: at the highest dose activity change, negative = growth inhibition, hits mostly inhibitors; also: potency is read from the fitted curve at half-maximal effect; nearly all actives have a fitted effect of over 55% in size
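Chicken DT40 Tdp1-/- cells complemented with human TDP1, 400 cells/well, exposed to compounds plus 20 nM camptothecin for at least 48 h at 37 C; viability read as ATP content by CellTiter-Glo luminescence.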
HT1080NT lethal = qHTS for induction of synthetic lethality in tumor cells producing 2HG: qHTS for the HT-1080-NT fibrosarcoma cell line. HT-1080-NT fibrosarcoma viability, CellTiter-Glo ATP luminescence, 48 h. Potency, µM (doses to about 46.1 µM), without a hit: at the top dose activity, negative = less viability, most hits filed as cytotoxic. actives 1.6% (n = 360,000). AID 686970, 2013;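 also: NT is the 2HG producing partner of a matched IDH1 knockdown line; potency is read from the fitted curve at half-maximal effect; 0% = DMSO-treated cells and -100% = media-only wells without cells; nearly all actives have a fitted effect of over 55% in size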
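Toxicity toward the 2HG-producing NT line was scored as %Activity, normalised to DMSO and no-cell wells, from CellTiter-Glo luminescence after 48 hours' treatment.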
DT40 TDP1 no CPT = qHTS for Inhibitors of human tyrosyl-DNA phosphodiesterase 1 (TDP1): qHTS in cells in absence of CPT; DT40 Tdp1-/- hTDP1 cells, no CPT, ATP luminescence, 48 h; Potency, µM (highest dose often 46.2 µM), for inactives: at the highest dose activity change, negative = growth inhibition, usual class: inhibitors; actives 15% (n = 420,000); AID 686978, 2013; also: potency is read from the fitted curve at half-maximal effect; nearly all actives have a fitted effect of over 55% in size
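No-CPT arm: Tdp1-/-;hTDP1 DT40 cells (400/well) plus compounds, incubated ≥48 hr at 37 °C. Readout CellTiter-Glo luminescence.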
HT1080 IDH1KD tx = qHTS for induction of synthetic lethality in tumor cells producing 2HG: qHTS for the HT-1080-IDH1KD cell line | AID 686971, 2013 | HT-1080 IDH1 knockdown viability, ATP luminescence, 48 h | actives 2% (n = 360,000) | Potency, µM (highest dose often 46.1 µM), inactives show at the top dose activity, negative = toxicity, hits mostly cytotoxic;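 also: potency is read from the fitted curve at half-maximal effect; 0% = DMSO wells and -100% = cell-free medium wells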
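% activity derives from luminescence (CellTiter-Glo), normalised to DMSO and no-cell wells. HT-1080-IDH1KD cells, 750/well, had 48 h compound exposure at 37 °C.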
IL-1B inflam inh = qHTS for Inhibitors of Inflammasome Signaling: IL-1-beta AlphaLISA Primary Screen | THP-1 LPS/ATP IL-1B secretion, AlphaLISA, 16 h; active compounds read low | activity change, % at 57.5 µM | actives 4.7% (n = 360,000) | AID 743279, 2014; in the data active = activity change below about -50%; inconclusive = mostly about -30% to -49%
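Secreted IL-1B measured by AlphaLISA bead assay after 16 h compound exposure of THP-1 cells; compounds (final up to 57.5 uM) added 1 h before LPS (250 ng/mL) and ATP (1.25 mM) stimulation; lower signal means less secretion.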
Numbers without * were called inactive; ? = inconclusive; . = no result shown. Compounds with a hit are over-represented: about 19% of the library has one in this group of screens. Unless noted, calls follow the shape of the dose curve; as a rule, active = well fitted curve in the direction sought with a large enough effect; inconclusive = small, poorly fitted or top-dose-only effect, or another doubt; inactive = no such curve, though single readings can be large; an effect the other way counts as inactive or inconclusive. Unless noted, % is scaled to controls: 0 for no effect and ±100 for the full control effect.

SMILES	TDP1 cell CPT	HT1080NT lethal	DT40 TDP1 no CPT	HT1080 IDH1KD tx	IL-1B inflam inh
O=C(NC(NNc1ccc([N+](=O)[O-])cc1)(C(F)(F)F)C(F)(F)F)c1ccccc1Cl	1%	-12%	-15%	-20%	-7
CCOC(=O)N1CCN(C(=O)c2ccc(Oc3ccc([N+](=O)[O-])cc3)cc2)CC1	16µM*	-1%	23µM*	-18%	-11
Cc1ccc(NC(=O)N2CCC(=O)N2)cc1	-18%	-1%	-9%	1%	-24
COc1cc(/C=C/c2cc[n+](C)cc2)ccc1OCC(=O)Nc1ccccc1	-4%	13%	-28%	1%	-16
O=Cc1ccc(-c2cccs2)s1	-7%	-5%	-9%	-8%	32
CC(NC(=O)OCc1ccccc1)C(=O)NCC(=O)NC(Cc1ccc(OC(C)(C)C)cc1)C(=O)OC(C)(C)C (stereo not drawn)	21µM*	0%	12µM*	10%	-4
O=C(c1c(F)cccc1F)N1CCCC(c2nc(-c3ccc(F)cc3)no2)C1 (stereo not drawn)	23µM*	-23%	16µM*	-1%	-13
OCCn1c(-c2ccc3c(c2)OCO3)csc1=Nc1ccccc1	16µM*	-4%	21µM*	-26%	-62*
c1ccc(CCCNCCCn2cnc3c(OCc4ccccc4)ncnc32)cc1	10µM*	-23%	12µM*	?	-86*
CC(SCc1ccccc1)C(=O)Nc1ccc(F)cc1 (stereo not drawn)	-19%	-4%	-18%	-8%	-18
Cc1ccc(Cc2c(-c3ccccc3)nc3ccc(Br)cn23)cc1	?	-18%	?	-1%	9
CCOC(=O)N1CCN(C(=O)c2ccc(S(=O)(=O)Nc3ccc(C)cc3)cc2)CC1	9.2µM*	0%	10µM*	-14%	37
CCOC(=O)C1(Cc2ccccc2)CCN(Cc2ccc(C)s2)CC1	?	-17%	23µM*	-29%	-26
COc1cc(-c2cc(C(=O)Nc3c(Cl)cc(Cl)cc3Cl)c3ccccc3n2)cc(OC)c1OC	21µM*	-3%	18µM*	-9%	36
CS(=O)(=O)N1CCc2cc(C(=O)O)ccc21	-6%	-1%	-7%	-1%	3
Cc1cc(C)nc(NC(=O)c2cc(-c3ccc(C)s3)nc3ccccc23)c1	?	-5%	21µM*	-1%	-15
COc1ccc(NC(=S)N(CCCN2CCCC(C)C2)Cc2cccs2)cc1 (stereo not drawn)	?	-8%	29µM*	-6%	-23
O=C(/C=C/[C@H]1O[C@@H](n2ccc(=O)[nH]c2=O)[C@H](O)[C@@H]1O)NCc1cccc2ccccc12	5%	26%	21%	23%	-6
CCOC(=O)N1CCC(NC(=O)c2cc(C(=O)NCc3ccc(F)cc3)ccc2CO)CC1	?	1%	12µM*	-1%	16
COc1cc(NC(=O)C2CCC(CNS(=O)(=O)c3csc(C(N)=O)c3)CC2)cc(OC)c1 (stereo not drawn)	-10%	-2%	?	0%	0
CSc1cccc(NC(=O)C2(S(=O)(=O)c3ccc(C)cc3)CC2)c1	0%	21%	-21%	0%	-9
Cc1ccc(CC(=O)Nc2ccc(S(=O)(=O)Nc3ncccn3)cc2)cc1	45%	2%	25%	4%	11
O=C1c2ccccc2C(=O)N1CCc1c(-c2ccccc2)[nH]c2ccccc12	?	-28%	15µM*	?	?
Cc1noc(C)c1/C=N/Nc1ccccn1	-2%	18%	-19%	29%	-70*
COc1ccc(Nc2nc(N3CCOCC3)nc(N3CCOCC3)n2)cc1	-23%	-5%	?	-4%	-10
CCC(=O)Nc1sc2c(c1C(=O)OC)CCN(Cc1ccccc1)C2	-22%	1%	-28%	-5%	-8
